target: T1, Aspartate--tRNA(Asp/Asn) ligase (Mycobacterium tuberculosis (strain ATCC 25618 / H37Rv)) (UniProt P9WFW3); assay: Assay for Asp RNA synthetase-1 from Mycobacterium tuberculosis; assay type: functional; parameters: scale not given: direction of the effect not stated beside the values; conditions: 30 µM; note: in the data most compounds retested in dose-response had high values
T1 sequence (whole entry): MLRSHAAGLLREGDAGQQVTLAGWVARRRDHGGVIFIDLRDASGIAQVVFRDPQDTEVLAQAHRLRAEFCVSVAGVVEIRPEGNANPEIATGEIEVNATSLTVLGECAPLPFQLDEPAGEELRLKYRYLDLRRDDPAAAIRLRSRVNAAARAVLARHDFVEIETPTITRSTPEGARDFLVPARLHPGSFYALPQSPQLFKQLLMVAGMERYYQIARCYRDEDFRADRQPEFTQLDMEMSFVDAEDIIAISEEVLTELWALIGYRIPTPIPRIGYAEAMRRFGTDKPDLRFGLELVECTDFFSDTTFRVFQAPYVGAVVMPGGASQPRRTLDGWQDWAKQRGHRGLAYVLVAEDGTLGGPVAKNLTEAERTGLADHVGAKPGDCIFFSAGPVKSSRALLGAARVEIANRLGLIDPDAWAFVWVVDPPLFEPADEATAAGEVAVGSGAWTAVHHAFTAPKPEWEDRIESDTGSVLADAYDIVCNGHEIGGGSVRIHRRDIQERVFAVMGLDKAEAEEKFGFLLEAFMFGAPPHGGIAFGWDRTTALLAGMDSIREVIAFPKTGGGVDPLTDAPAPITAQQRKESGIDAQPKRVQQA

| Structure (SMILES) | Percent Effect [%] |
| --- | --- |
| Cc1ccc(C2CSCCN2C(=O)c2ccc(C(N)=O)cc2)o1 (stereo not given) | -1.11 |
| COCCN1CCC2(CCN(Cc3nccs3)CC2)C1=O | 3.12 |
| COc1cc2nc3n(c(=O)c2cc1OC)CCN(C)CC3 | -1.59 |
| Cc1cc(C)n(C2CN(CC(O)c3ccc4c(c3)OCO4)C2)n1 (stereo not given) | -5.92 |
| Cc1nc(CN2C(=O)CC[C@H]3[C@@H]2CCN3C(=O)c2ccsc2)cs1 | -4.11 |
| Cc1cn2nc(N3CCCN(Cc4noc(C)n4)CC3)sc2n1 | -1.65 |
| CCC(C)CNc1ccc2oc(COC)nc2c1 (stereo not given) | 65.3 |
| CC(=O)N1CCCC1c1ccc(C(=O)N2CCOCC2)s1 (stereo not given) | 2.33 |
| O=C(NCCc1c[nH]cn1)c1ccc2c(c1)C(=O)N(C1CC1)C2=O | -1.45 |
| CN(C)CCN1CCC2(CC1)CN(c1cccnc1)C(=O)CO2 | 4.6 |
| COc1ncccc1CNc1cc(N2CCCC2CO)ncn1 (stereo not given) | -0.88 |
| Cc1ccc(C)c(-c2csc(N)c2C#N)c1 | 2.35 |
| Cc1n[nH]c(C2CN(C(=O)c3ccco3)CCO2)n1 (stereo not given) | 2.88 |
| NC(=O)C1CCCN(C(=O)c2cnc3c(cnn3C3CCCC3)c2)C1 (stereo not given) | -6.91 |
| Cc1cc(CN2CCN(CCOc3cccc(C#N)c3)CC2)no1 | 2.73 |
| CN1CCC/C1=N\S(=O)(=O)c1ccc(NC(=O)c2cccs2)cc1 | -0.972 |
| CC(C)(C)OC(=O)N1CCCc2ccc(NCc3ncc[nH]3)cc21 | 5.68 |
| CCc1nc(NCC(=O)N2CCOCC2)c2c(n1)c(C)nn2CC | -2.73 |
| Cc1cnn(C2CCCN(C(=O)c3ccnc(-n4ccnc4)c3)C2)c1 (stereo not given) | 3.27 |
| O=C(c1ccc(Br)o1)N1CCN(Cc2ccc(OC(F)(F)F)cc2)CC1 | -5.95 |

| Structure (SMILES) | Percent Effect [%] |
| --- | --- |
| NC[C@H]1CC[C@H](C(NC(=O)c2ccccc2)c2ccccn2)CC1 (stereo not given in full) | 1.63 |
| Cc1ccc(NC2CCN(C(=O)c3ccc(Cl)o3)CC2)nn1 | 1.75 |
| CC1CCc2nc(O)c(C(=O)NCCN(C)C)cc2C1 (stereo not given) | -0.552 |
| CCc1nnc(CN2CCCC(c3cc(C(F)(F)F)[nH]n3)C2)o1 (stereo not given) | 1.01 |
| CCC1CCCCCN1C(=O)c1nnc2ccccc2c1N (stereo not given) | -3.53 |
| Cc1cnnn1Cc1ncn2c1CN(Cc1cccs1)CCC2 | -1.27 |
| CCCc1nc(C)c(C(=O)NCCN2CCN(CC)CC2)s1 | -0.278 |
| CC(C)(C)OC(=O)N1CCN(C(=O)c2sccc2C2CC2)CC1 | -2.9 |
| c1ccc(Cn2cncn2)c(CNCC2CNc3ccnn3C2)c1 (stereo not given) | 0.425 |
| Cc1ccc(NC(=O)Nc2cnc(N3CCN(C)CC3)nc2)c(Cl)c1 | -3.19 |
| Cc1nc(C)n(CC2CN(CCc3ccncc3)CCO2)n1 (stereo not given) | 1.98 |
| Cc1cccc(CNC(=O)CNc2cc(CO)ccc2Cl)c1 | 5.12 |
| Cc1nc(C)n(CC2CCCN(c3ncnc4sccc34)C2)n1 (stereo not given) | 1.08 |
| Cc1nn(C)c(N2CCOCC2)c1CNC(c1cccs1)C(C)C (stereo not given) | 1.8 |
| c1ccc2oc(NC3CCCN(Cc4noc(C5CC5)n4)C3)nc2c1 (stereo not given) | -5.59 |
| CC1(C)CC(N2Cc3nc(N4CCOCC4)ncc3C2=O)CC(C)(C)N1 | -4.82 |
| COCCN(C)C(=O)Nc1ccc2c(ccn2CCOC)c1 | -1.14 |
| O=C(CSc1ccc(F)c(F)c1)NS(=O)(=O)c1ccc2c(c1)OCCO2 | 3.35 |
| COC[C@]12COC[C@H]1CN(Cc1cc(OC)cc(OC)c1)C2 | -1.51 |
| CC(C)CN1C[C@H]2CCN(Cc3cccnc3)CC[C@H]2S1(=O)=O | -4.32 |

target: Shiga toxin 2 (Escherichia coli O157:H7) (UniProt P09385+P09386); assay: E. coli 0.157:H7 Shiga Toxin SOP - stx2 screening assay; assay type: functional; parameters: scale not given: direction of the effect not stated beside the values; conditions: 30 µM

| Structure (SMILES) | Percent Effect [%] |
| --- | --- |
| Cc1ccc(C2CSCCN2C(=O)c2ccc(C(N)=O)cc2)o1 (stereo not given) | 8.19 |
| COCCN1CCC2(CCN(Cc3nccs3)CC2)C1=O | -8.73 |
| COc1cc2nc3n(c(=O)c2cc1OC)CCN(C)CC3 | -7.54 |
| Cc1cc(C)n(C2CN(CC(O)c3ccc4c(c3)OCO4)C2)n1 (stereo not given) | 7.61 |
| Cc1nc(CN2C(=O)CC[C@H]3[C@@H]2CCN3C(=O)c2ccsc2)cs1 | -2.73 |
| Cc1cn2nc(N3CCCN(Cc4noc(C)n4)CC3)sc2n1 | 0.184 |
| CCC(C)CNc1ccc2oc(COC)nc2c1 (stereo not given) | -59.7 |
| CC(=O)N1CCCC1c1ccc(C(=O)N2CCOCC2)s1 (stereo not given) | -18.8 |
| O=C(NCCc1c[nH]cn1)c1ccc2c(c1)C(=O)N(C1CC1)C2=O | -47.1 |
| CN(C)CCN1CCC2(CC1)CN(c1cccnc1)C(=O)CO2 | -5.11 |
| COc1ncccc1CNc1cc(N2CCCC2CO)ncn1 (stereo not given) | -26.2 |
| Cc1ccc(C)c(-c2csc(N)c2C#N)c1 | 4.18 |
| Cc1n[nH]c(C2CN(C(=O)c3ccco3)CCO2)n1 (stereo not given) | 5.26 |
| NC(=O)C1CCCN(C(=O)c2cnc3c(cnn3C3CCCC3)c2)C1 (stereo not given) | -20.7 |
| Cc1cc(CN2CCN(CCOc3cccc(C#N)c3)CC2)no1 | 20.5 |
| CN1CCC/C1=N\S(=O)(=O)c1ccc(NC(=O)c2cccs2)cc1 | -166 |
| CC(C)(C)OC(=O)N1CCCc2ccc(NCc3ncc[nH]3)cc21 | -52.5 |
| CCc1nc(NCC(=O)N2CCOCC2)c2c(n1)c(C)nn2CC | -15.5 |
| Cc1cnn(C2CCCN(C(=O)c3ccnc(-n4ccnc4)c3)C2)c1 (stereo not given) | -22.4 |
| O=C(c1ccc(Br)o1)N1CCN(Cc2ccc(OC(F)(F)F)cc2)CC1 | 16.1 |

| Structure (SMILES) | Percent Effect [%] |
| --- | --- |
| NC[C@H]1CC[C@H](C(NC(=O)c2ccccc2)c2ccccn2)CC1 (stereo not given in full) | -25.2 |
| Cc1ccc(NC2CCN(C(=O)c3ccc(Cl)o3)CC2)nn1 | 7.55 |
| CC1CCc2nc(O)c(C(=O)NCCN(C)C)cc2C1 (stereo not given) | -8.38 |
| CCc1nnc(CN2CCCC(c3cc(C(F)(F)F)[nH]n3)C2)o1 (stereo not given) | -4.16 |
| CCC1CCCCCN1C(=O)c1nnc2ccccc2c1N (stereo not given) | -2.87 |
| Cc1cnnn1Cc1ncn2c1CN(Cc1cccs1)CCC2 | -3.58 |
| CCCc1nc(C)c(C(=O)NCCN2CCN(CC)CC2)s1 | -15.4 |
| CC(C)(C)OC(=O)N1CCN(C(=O)c2sccc2C2CC2)CC1 | -0.841 |
| c1ccc(Cn2cncn2)c(CNCC2CNc3ccnn3C2)c1 (stereo not given) | -35.2 |
| Cc1ccc(NC(=O)Nc2cnc(N3CCN(C)CC3)nc2)c(Cl)c1 | -20.4 |
| Cc1nc(C)n(CC2CN(CCc3ccncc3)CCO2)n1 (stereo not given) | -14.2 |
| Cc1cccc(CNC(=O)CNc2cc(CO)ccc2Cl)c1 | 0.559 |
| Cc1nc(C)n(CC2CCCN(c3ncnc4sccc34)C2)n1 (stereo not given) | 21.2 |
| Cc1nn(C)c(N2CCOCC2)c1CNC(c1cccs1)C(C)C (stereo not given) | 25.3 |
| c1ccc2oc(NC3CCCN(Cc4noc(C5CC5)n4)C3)nc2c1 (stereo not given) | -6.82 |
| CC1(C)CC(N2Cc3nc(N4CCOCC4)ncc3C2=O)CC(C)(C)N1 | -59.4 |
| COCCN(C)C(=O)Nc1ccc2c(ccn2CCOC)c1 | -20.9 |
| O=C(CSc1ccc(F)c(F)c1)NS(=O)(=O)c1ccc2c(c1)OCCO2 | 10.6 |
| COC[C@]12COC[C@H]1CN(Cc1cc(OC)cc(OC)c1)C2 | -6.3 |
| CC(C)CN1C[C@H]2CCN(Cc3cccnc3)CC[C@H]2S1(=O)=O | 4.22 |
